For 2 compounds, outcome and AC50 results are on record in PubChem BioAssay (EPA / NIEHS).

Several values for one entry are separate records, joined by “and”; a condition that tells them apart may be missing. Equal entries are not always repeated. Records with an inconclusive call do not appear. Some structures have more than one record in an assay (separate samples or runs), and their calls can disagree. Activity calls are given as the source filed them. Rule for the calls, unless noted: active = hit-call score of the fitted dose curve at least 0.9, where 1 is the maximum; inactive = score below 0.9.

Usually AC50 stands for the concentration at which the activity in the assay is half-maximal.

The nature of assay [1]: IUF_NPC2c_oligodendrocyte_migration_120hr: Leibniz Research Institute for Environmental Medicine (IUF) 120-hour Neural Progenitor Cell Migration Assay for Oligodendrocyte Migration (NPC2c) (AID 2284297).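 Note: O4-positive oligodendrocyte migration distance divided by radial glia migration distance.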 The gist of the method:
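hNPC spheres (GW 16-19 cortex), PDL/laminin, DMEM/F12 3:1 + 1% N2, 37C. Dosing day 0–5, half feed day 3, DMSO ≤0.1%. Fixed 120 h; O4 ICC + Hoechst, HCI. Readout: mean oligodendrocyte distance from sphere edge / radial glia distance.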

A short description of assay [2]: IUF_NPC2a_radial_glia_migration_120hr: Leibniz Research Institute for Environmental Medicine (IUF) 120-hour Neural Progenitor Cell Migration Assay for Radial Glia Migration (NPC2a) (AID 2284298). The gist of the method: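 Hoechst-stained nuclei imaged at 120 h; algorithm maps sphere core by densest nuclei, sets migration edge at density threshold, gives radial glia migration distance (um) per well vs DMSO. hNPC spheres (0.3 mm), PDL/laminin, DMEM/F12 3:1 + 1% N2.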

The nature of assay [3]: IUF_NPC2a_radial_glia_migration_72hr: Leibniz Research Institute for Environmental Medicine (IUF) 72-hour Neural Progenitor Cell Migration Assay for Radial Glia Migration (NPC2a) (AID 2284299). The gist of the method:
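Human fetal cortex (GW 16-19) neural progenitor spheres, 0.3 mm, plated on poly-D-lysine/laminin in N2 differentiation medium with compound from day 0. Radial glia migration distance (um, sphere core edge to migration edge) measured manually in four directions on 72 h brightfield images; well mean used.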

A short description of assay [4]: IUF_NPC2b_neuronal_migration_120hr: Leibniz Research Institute for Environmental Medicine (IUF) 120-hour Neural Progenitor Cell Migration Assay for Neuron Migration (NPC2b) (AID 2284300). The gist of the method: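 hNPC spheres, PDL/laminin, DMEM:F12 3:1 + 1% N2, 37C/5% CO2; 7 concentrations + solvent control (DMSO ≤0.1%), 5 d exposure, half-feed day 3. Fix 120 h, TUBB3 ICC, HCI: mean neuron migration distance ÷ glia distance.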

Assay [5] is described as follows: IUF_NPC3_neuronal_differentiation_120hr: Leibniz Research Institute for Environmental Medicine (IUF) 120-hour Neuronal Differentiation Assay (NPC3) (AID 2284301). Summed up:
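Human fetal (GW 16-19) neural progenitor spheres (0.3 mm) plated on poly-D-lysine/laminin in N2 differentiation medium, exposed 120 h at 37C with half-medium renewal day 3; 7 concentrations. TUBB3+ cells as % of Hoechst nuclei, CNN-identified; DMSO baseline.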

A short description of assay [6]: IUF_NPC4_neurite_length_120hr: Leibniz Research Institute for Environmental Medicine (IUF) 120-hour Neuronal Morphology Assay for Neurite Length (NPC4) (AID 2284302). The gist of the method:
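Human fetal neural progenitor spheres (0.3 mm) plated on poly-D-lysine/laminin in N2 differentiation medium, exposed from day 0 for 120 h with half-medium refresh at day 3, 37C. Mean neurite length (um) of TUBB3-positive neurons from skeletonized immunostaining images; DMSO ≤0.1%.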

The nature of assay [7]: IUF_NPC5_oligodendrocyte_differentiation_120hr: Leibniz Research Institute for Environmental Medicine (IUF) 120-hour Oligodendrocyte Differentiation Assay (NPC5) (AID 2284304; active = hit-call score of the fitted dose curve at least 0.9, where 1 is the maximum;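 note: primary human fetal neural progenitor spheres plated to migrate and differentiate; share of O4-positive cells among Hoechst nuclei found by CNN image analysis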). Summed up:
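hNPC spheres, fetal cortex GW 16-19; PDL/laminin, DMEM:F12 3:1 + 1% N2, 37C/5% CO2; 7 concentrations + solvent control, 5 d exposure, half-change day 3. Readout: %O4+ of Hoechst+ nuclei in migration area, CNN classification; DMSO baseline.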

Assay [8] can be described thus: IUF_NPC4_neurite_area_120hr: Leibniz Research Institute for Environmental Medicine (IUF) 120-hour Neuronal Morphology Assay for Neurite Area (NPC4) (AID 2284305; active = hit-call score of the fitted dose curve at least 0.9, where 1 is the maximum). The gist of the method:
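Human fetal neural progenitor spheres (0.3 mm) plated on poly-D-lysine/laminin in N2 differentiation medium, exposed 120 h (7 concentrations, DMSO ≤0.1%, half-medium refresh day 3). Fixed, TUBB3 immunostained; mean neurite area per neuron by Omnisphero skeletonization.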

Read-out in assay [9]: Vascular cell adhesion molecule 1 (VCAM1), VCAM1 (gene 7412)
The experiment in a line: BSK_IMphg_VCAM1: BioMAP Diversity Plus: IMphg Assay for Vascular cell adhesion molecule 1 (VCAM1) Biomarker Activity (AID 2284286). The settings on record: primary human endothelial cells with macrophages. The gist of the method:
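Human venular endothelial cells co-cultured with macrophages; VCAM-1 quantified by ELISA 24 h after dosing, fitted in the positive direction against DMSO. Cytotoxicity was checked in parallel cultures by SRB total-protein staining (0.1% SRB after 10% TCA fixation, 560 nm).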

Read-out in assay [10]: Intercellular Adhesion Molecule 1 (ICAM1), ICAM1 (gene 3383)
Put plainly: BSK_hDFCGF_ICAM1: BioMAP Diversity Plus: hDFCGF Assay for Intercellular Adhesion Molecule 1 (ICAM1) Biomarker Activity (AID 2284287). The settings on record: primary human foreskin fibroblasts. The gist of the method: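 Primary human foreskin fibroblasts (hDFCGF system) dosed with chemical; ICAM-1 quantified by ELISA at 24 h relative to DMSO. Parallel SRB total-protein staining to assess overt cytotoxicity.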

Read-out in the next assay: CD40, CD40 (gene 958)
The experiment in a line: BSK_IMphg_CD40: BioMAP Diversity Plus: IMphg Assay for CD40 Biomarker Activity (AID 2284288). The settings on record: primary human endothelial cells with macrophages. Summed up: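 Venular endothelial cells co-cultured with macrophages (human primary), CD40 measured by ELISA 24 h after dosing. Positive-direction fit vs DMSO baseline; cytotoxicity tracked by SRB total-protein staining in parallel cultures.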

Read-out in assay [11]: TIMP metallopeptidase inhibitor 2 (TIMP2), TIMP2 (gene 7077)
The experiment in a line: BSK_hDFCGF_TIMP2: BioMAP Diversity Plus: hDFCGF Assay for TIMP metallopeptidase inhibitor 2 (TIMP2) Biomarker Activity (AID 2284289). The settings on record: primary human foreskin fibroblasts. The gist of the method:
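Primary human foreskin fibroblasts in the hDFCGF system, dosed for 24 h; TIMP-2 level measured by ELISA, fitted in the positive direction against DMSO; cytotoxicity checked in parallel by sulforhodamine B total protein staining.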

Read-out in assay [12]: Interleukin-1 alpha (IL1a), IL1A (gene 3552)
Put plainly: BSK_IMphg_IL1a: BioMAP Diversity Plus: IMphg Assay for Interleukin-1 alpha (IL1a) Biomarker Activity (AID 2284290). The settings on record: primary human endothelial cells with macrophages. The gist of the method: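 Human venular endothelial cells co-cultured with macrophages, IMphg system. IL-1α is measured by ELISA 24 h after dosing and fitted in the positive direction against DMSO. Cytotoxicity is assessed by SRB staining of parallel cultures.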

Read-out in assay [13]: E-selectin (Homo sapiens) (UniProt P16581)
Put plainly: BSK_IMphg_ESelectin: BioMAP Diversity Plus: IMphg Assay for Eselectin Biomarker Activity (AID 2284291). The settings on record: primary human endothelial cells with macrophages. The gist of the method:
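Human venular endothelial cell–macrophage co-culture, E-selectin measured by ELISA 24 h after chemical dosing. Signal fitted in the positive direction against DMSO as negative control and baseline.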

Assay [14] in a line: BSK_IMphg_SRB: Viability Assessment in the BioMAP Diversity Plus: IMphg Assay (AID 2284292).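 Note: measured one day after compound addition.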 The settings on record: primary human endothelial cells with macrophages. The gist of the method: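 Human venular endothelial cells with macrophages, 24 h after chemical dosing; total protein by 0.1% SRB staining after 10% TCA fixation, read at 560 nm. Positive-direction fitting versus DMSO baseline.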

Read-out in assay [15]: Macrophage colony-stimulating factor (MCSF), CSF1 (gene 1435)
Put plainly: BSK_IMphg_MCSF: BioMAP Diversity Plus: IMphg Assay for Macrophage colony-stimulating factor (MCSF) Biomarker Activity (AID 2284293). The settings on record: primary human endothelial cells with macrophages. The gist of the method: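 Co-culture of human venular endothelial cells and macrophages, 24 hours of chemical exposure. M-CSF quantified by ELISA, with parallel SRB total-protein staining for cytotoxicity; activity fitted relative to DMSO.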

Read-out in assay [16]: Interleukin-10 (IL10), IL10 (gene 3586)
Put plainly: BSK_IMphg_IL10: BioMAP Diversity Plus: IMphg Assay for Interleukin-10 (IL10) Biomarker Activity (AID 2284294). The settings on record: primary human endothelial cells with macrophages. Summed up:
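Human venular endothelial cells cocultured with macrophages, dosed 24 h; IL-10 measured by ELISA, activity relative to DMSO. Cytotoxicity assessed in parallel cultures by sulforhodamine B total-protein staining.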

The nature of assay [17]: BSK_IMphg_SRB.Mphg: Macrophage Viability Assessment in the BioMAP Diversity Plus: IMphg Assay (AID 2284295). The settings on record: primary human endothelial cells with macrophages. The gist of the method: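 Venular endothelial cells co-cultured with macrophages, read 24 h after dosing. Total protein measured by 0.1% SRB staining after 10% TCA fixation, absorbance at 560 nm. Fitted in positive direction against DMSO baseline.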

Read-out in assay [18]: Thrombomodulin, THBD (gene 7056)
Put plainly: BSK_LPS_Thrombomodulin: BioMAP Diversity Plus: LPS Assay for Thrombomodulin Biomarker Activity (AID 2284296). The settings on record: primary human HUVEC with PBMC. Summed up:
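Human umbilical vein endothelial cells co-cultured with PBMC and stimulated with LPS; cell-surface thrombomodulin measured by ELISA 24 hours after compound. Gain or loss versus DMSO; cytotoxicity checked by SRB staining in parallel cultures.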

Read-out in a further assay: CD69, CD69 (gene 969)
Put plainly: BSK_LPS_CD69: BioMAP Diversity Plus: LPS Assay for CD69 Biomarker Activity (AID 2284303). The settings on record: primary human HUVEC with PBMC. Summed up:
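Human umbilical vein endothelial cells co-cultured with PBMC under LPS stimulation, chemical exposure 24 h; cell-surface CD69 measured by ELISA and fitted in the positive direction versus DMSO.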

Chain of E-selectin (Homo sapiens) (P16581 whole entry, looked up): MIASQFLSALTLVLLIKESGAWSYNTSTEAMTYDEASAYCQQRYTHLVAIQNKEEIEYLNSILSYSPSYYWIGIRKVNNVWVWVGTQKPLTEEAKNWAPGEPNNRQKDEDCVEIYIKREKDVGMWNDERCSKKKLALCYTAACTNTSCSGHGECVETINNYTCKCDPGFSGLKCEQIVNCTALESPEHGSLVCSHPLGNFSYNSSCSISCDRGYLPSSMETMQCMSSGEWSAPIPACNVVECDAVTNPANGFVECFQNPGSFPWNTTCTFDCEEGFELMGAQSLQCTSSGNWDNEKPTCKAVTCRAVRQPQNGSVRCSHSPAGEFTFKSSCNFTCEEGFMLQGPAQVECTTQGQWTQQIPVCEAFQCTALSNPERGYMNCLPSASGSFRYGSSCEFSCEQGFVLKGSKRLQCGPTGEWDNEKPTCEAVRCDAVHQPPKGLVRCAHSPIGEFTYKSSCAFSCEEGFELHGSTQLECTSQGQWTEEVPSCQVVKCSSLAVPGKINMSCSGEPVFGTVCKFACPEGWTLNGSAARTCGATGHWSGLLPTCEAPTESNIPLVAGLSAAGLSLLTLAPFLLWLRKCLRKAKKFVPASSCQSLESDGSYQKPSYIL

Consider `O=P(OC(CCl)CCl)(OC(CCl)CCl)OC(CCl)CCl`, for which the outcome in [1], in [3], in assay [4], in [5], in assay [6] and in assay [8] was inactive. The figures for the AC50 in [2] and in assay [7] were 5.38 µM (active) and 4.15 µM (active), respectively.

In the case of `Cn1cnc([N+](=O)[O-])c1Sc1ncnc2nc[nH]c12`, the AC50 is 9.14 µM (active) in assay [9]; 16.4 µM (active) in the assay with CD40, CD40 (gene 958); 2.5 µM (active) and 9.29 µM (active) in [13]; 14.7 µM (active) and 8.87 µM (active) in assay [15]; 12.6 µM (active) in [16]. Further, the outcome in assay [9] was “inactive”; in [10], “inactive”; in the assay with CD40, CD40 (gene 958), “inactive”; in assay [11] it was “inactive”; in [12], “inactive”; in assay [14], “inactive”. Further, the outcome in assay [17] is “inactive”; in [18], “inactive”; in the assay with CD69, CD69 (gene 969), “inactive”.
